Experiment [1] in a line: qHTS profiling for inhibitors of Plasmodium falciparum (HB3) proliferation (AID 743324).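 Also: 100% = DMSO vehicle wells and 0% = artemisinin-treated control wells.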 The conditions noted are these: Plasmodium falciparum HB3 blood-stage proliferation; at 28.7 µM (top of the series) unless noted. Summed up:
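P. falciparum HB3 grown in erythrocytes (0.3% parasitemia, 2.5% hematocrit final) with compound for 72 h at 37 C, 5% CO2. Parasite DNA detected by SYBR Green after saponin/triton lysis overnight; normalized to 0.29 uM artemisinin and DMSO.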
Background: qHTS replaces the single test concentration by a dilution series.

The nature of experiment [2]: qHTS profiling of the MIPE4 collection as inhibitors of Plasmodium falciparum (3D7) proliferation (AID 743344; call rule not given here;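 also: scaled between DMSO vehicle wells and 0.29 µM artemisinin as full inhibition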). The conditions noted are these: P. falciparum 3D7 in erythrocytes, SYBR Green DNA fluorescence, 72 h; at 28.5 µM (top of the series) unless noted. Summed up:
(§1)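 Erythrocytes infected with P. falciparum (0.3% parasitemia, 2.5% hematocrit) incubated with compounds 72 h at 37 C, 5% CO2. Lysis with saponin/Triton buffer containing SYBR Green I, overnight at room temperature in the dark; DNA fluorescence (485/535 nm) normalised to 0.29 uM artemisinin and DMSO.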

Experiment [3] is described as follows: qHTS profiling of the MIPE4 collection as inhibitors of Plasmodium falciparum (DD2) proliferation (AID 743345; call rule not given here). The conditions noted are these: P. falciparum Dd2 in erythrocytes, SYBR Green DNA, 72 h; at 28.5 µM (top of the series) unless noted. Summed up: as §1
Experiment [4] in a line: qHTS profiling of the MIPE4 collection as inhibitors of Plasmodium falciparum (DD2) proliferation (Rep 2) (AID 743346; call rule not given here). The conditions noted are these: P. falciparum Dd2 in erythrocytes, SYBR Green DNA, 72 h; at 28.5 µM (top of the series) unless noted. Summed up:
as §1

Experiment [5] is described as follows: qHTS profiling of the MIPE4 collection as inhibitors of Plasmodium falciparum (HB3) proliferation (AID 743347; call rule not given here;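 also: plate controls were DMSO vehicle wells for no effect and artemisinin wells for full effect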). The conditions noted are these: P. falciparum HB3 in erythrocytes, SYBR Green DNA, 72 h; at 28.5 µM (top of the series) unless noted. Summed up: as §1
Experiment [6] in a line: High-throughput drug toxicity screening in the BPDCN cell line Gen2.2 (AID 1224824; call rule not given here;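 also: cells exposed to compounds for 48 h before reading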). The conditions noted are these: Gen2.2 BPDCN cells; at 45.8 µM (top of the series) unless noted. The procedure, abridged:
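Seed 500 exponentially growing Gen2.2 cells/well; add compounds by pin tool; incubate 48 h, 37 °C, 5% CO2; add CellTiter-Glo, 15 min RT; read luminescence. % activity vs DMSO (100%) and bortezomib (0%).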

Experiment [7] in a line: High-throughput drug toxicity screening in the BPDCN cell line Cal-1 (AID 1224825; call rule not given here). The conditions noted are these: Cal-1 BPDCN cell viability, qHTS; at 45.8 µM (top of the series) unless noted. The procedure, abridged: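 500 Cal-1 cells/well, RPMI + glutamine + 10% FBS (phenol red-free); cpd added by pin tool; 48 h, 37C, 5% CO2; CTG 15 min RT, lumi read. Normalised: DMSO 100%, bortezomib 9.2 uM 0%.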

Experiment [8] is described as follows: qHTS assay for measurement of the activity of small molecule inhibitors on Zika virus induced Caspase-3 activity in human iPSC derived neural progenitor cells (hNPCs) (AID 1224857). Also: % of control where 0% means no effect; nearly all actives have a fitted effect of over 65% in size. The procedure, abridged: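 hNPCs seeded 350 cells/well, cultured 16–20 h; compounds added 1 h before ZIKV (2 FFU/cell), 37 C 6 h. Caspase-Glo 3/7 luminescence after 30 min RT; % inhibition from induction scaled to uninfected (0%) and infected (100%) wells.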

Experiment [9] in a line: qHTS assay for measurement of the activity of small molecule inhibitors on Zika virus induced Caspase-3 activity in human astrocytoma cells (AID 1224859).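 Also: plate controls were ZIKV-infected untreated cells for no effect and uninfected cells for full effect.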 The procedure, abridged:
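Luminescence read-out (Caspase-Glo 3/7, 30 min RT) of caspase activity in SNB-19 cells infected 6 h with ZIKV, 2 FFU/cell, after 1 h compound pretreatment; % inhibition from induction normalised to uninfected (0%) and infected (100%) wells.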

Experiment [10] can be described thus: qHTS Screen of the MIPE 4.0 Collection Against Ewings Sarcoma (RDES) (AID 1259252). Also: nearly all actives have a fitted effect of over 35% in size. Also: potency is read from the fitted curve at half-maximal effect. Summed up:
(§2)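 After a 4 h attachment period in RPMI/5% FBS, cells were pin-dosed with test compounds; DMSO served as negative and 9.2 uM bortezomib (final) as positive control. Luminescent CellTiter-Glo signal at 48 h defined viability.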

Experiment [11] can be described thus: qHTS Screen of the MIPE 4.0 Collection Against Ewings Sarcoma (TC71) (AID 1259253). Also: nearly all actives have a fitted effect of over 40% in size. Also: potency is read from the fitted curve at half-maximal effect. Summed up: as §2
Experiment [12] in a line: Identifying Small Molecule Inhibitors of Pancreatic Cancer Stem Cells (SN12C, Adherent) (AID 1259358).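 Also: cell survival measured after 48 h of compound exposure.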 Summed up: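 Adherent (2D) versus sphere (3D) formats; spheres generated 14 d in SCM beforehand. Compound transferred by pin tool after 4 h, 48 h incubation, CellTiter-Glo endpoint.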
Experiment [13] can be described thus: Identifying Small Molecule Inhibitors of Pancreatic Cancer Stem Cells (SN12C, Spheroid) (AID 1259360).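 Also: 100% = DMSO-treated cells and 0% = wells without cells.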 The conditions noted are these: Potency: SN12C spheroid viability. Summed up: (§3)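 Cytotoxicity read by CellTiter-Glo luminescence after 48 h compound exposure at 37C; percent activity scaled between DMSO-treated cells and cell-free wells. Spheroid formats used cells pre-formed 14 days in stem cell media on hydrogel.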

Experiment [14] in a line: Identifying Small Molecule Inhibitors of Pancreatic Cancer Stem Cells (Panc1, Adherent) (AID 1259362).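 Also: compound exposure lasted 48 h before the viability read; plate controls were DMSO-treated cells for no effect and cell-free media wells for full effect.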 The conditions noted are these: Potency: viability. Summed up:
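Spheroids grown 14 days in stem cell media on hydrogel-coated nonadherent plates; 2D lines seeded directly. Compounds added after 4 h attachment, 48 h at 37C, 5% CO2; CellTiter-Glo luminescence normalized to DMSO (no inhibition) and no-cell wells (full inhibition).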

The nature of experiment [15]: Identifying Small Molecule Inhibitors of Pancreatic Cancer Stem Cells (A2780, Spheroid) (AID 1259357).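 Also: compound exposure lasted 48 h before the ATP luminescence read; 100% = DMSO treated cells and 0% = wells without cells.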 The conditions noted are these: Potency: A2780 spheroid viability. The procedure, abridged: as §3
Experiment [16] can be described thus: qHTS Screen of the MIPE 4.0 Collection Against Ewings Sarcoma (TC32) (AID 1259256). Also: nearly all actives have a fitted effect of over 45% in size. Also: potency is read from the fitted curve at half-maximal effect. Summed up: as §2
The nature of experiment [17]: qHTS Screen of the MIPE 4.0 Collection Against Ewings Sarcoma (EW8) (AID 1259255).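 Also: 100% = DMSO-treated cells and 0% = medium-only wells without cells; nearly all actives have a fitted effect of over 35% in size.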 Summed up: as §2

Inconclusive results are not listed. Activity calls are given as the source filed them. Unless noted, calls follow the shape of the dose curve; as a rule, active = well fitted curve in the direction sought with a large enough effect; inconclusive = small, poorly fitted or top-dose-only effect, or another doubt; inactive = no such curve, though single readings can be large; an effect the other way counts as inactive or inconclusive.

The values below come from PubChem BioAssay (NCATS).

`CCOC(=O)[C@@H](N)CCC(=O)N[C@@H](CSCc1ccccc1)C(=O)N[C@@H](C(=O)OCC)c1ccccc1` came in with a remaining proliferation (% of control), lower = more inhibition in [1] of 64.9%. The compound also had a parasite growth, % of DMSO control in [2] of 89.7%. This compound also yielded a parasite growth remaining, % of DMSO control (lower = more inhibition) in experiment [3] of 86.5%. Also, the parasite growth, % of control (lower = inhibition) in [4] amounted to 163%. This compound gave a growth, % of control in [5] of 101%. In addition, the cell viability, % of control (lower = more cytotoxic) in experiment [6] stood at 39.6%. The viability (% of control) in experiment [7] was found to be 90.7%. The Potency result in experiment [8], in [9], in experiment [10], in [11], in [12] and in [13] was “inactive” throughout. For the same compound, in [14], the Potency result is “inactive”.
As to `CC(=O)NCCC(=O)N[C@@H](CCC(N)=O)C(=O)N[C@@H](CO)C(=O)N[C@@H](CCC(N)=O)C(=O)N[C@@H](CCC(N)=O)C(=O)N[C@H](C(=O)N[C@@H](Cc1ccccc1)C(=O)N[C@]1(C)CCCCCCC=CCCC[C@@](C)(C(=O)N[C@@H](CCC(N)=O)C(=O)N[C@@H](CC(N)=O)C(N)=O)NC(=O)[C@H](CC(C)C)NC(=O)[C@H](CC(C)C)NC(=O)[C@@H](CCCNC(=N)N)NC(=O)[C@H](Cc2c[nH]c3ccccc23)NC(=O)[C@H](CC(C)C)NC(=O)[C@H](CC(N)=O)NC1=O)[C@H](C)O`, the remaining proliferation (% of control), lower = more inhibition in experiment [1] worked out at 66.8%. In experiment [2], this compound returned a parasite growth, % of DMSO control of 86.3%. The parasite growth remaining, % of DMSO control (lower = more inhibition) in experiment [3] worked out at 41.2%. Besides, the parasite growth, % of control (lower = inhibition) in experiment [4] was 28.5%. Further, the growth, % of control in [5] turned out to be 30.1%. Also, the cell viability, % of control (lower = more cytotoxic) in experiment [6] was found to be 27%. Further, the viability (% of control) in experiment [7] was 78.7%. The Potency result in experiment [8], in experiment [9], in experiment [15], in experiment [12], in experiment [13] and in [14] was “inactive” in each case. Besides, the Potency is 18.7 µM (active) in experiment [10] and 20.9 µM (active) in experiment [11].
Compound `CCOC(=O)[C@H](CCc1ccccc1)N[C@@H](C)C(=O)N1CCCC1C(=O)O` (stereo partly specified) displayed a parasite growth, % of DMSO control in experiment [2] of 53.7%. The compound further returned a parasite growth remaining, % of DMSO control (lower = more inhibition) in experiment [3] of 91.5%. Further, in experiment [4], the parasite growth, % of control (lower = inhibition) was 75.7%. For the same compound, the cell viability, % of control (lower = more cytotoxic) in experiment [6] came out at 190%. Besides, in [7], the viability (% of control) was found to be 76.8%. Further, the Potency result in experiment [8] and in experiment [9] was “inactive” each time. Moreover, the Potency was 20.9 µM (active) in experiment [10], 16.6 µM (active) in experiment [11] and 16.6 µM (active) in experiment [16].
Turning to `O=C(CC12CC3CC(CC(C3)C1)C2)Nc1cccc2nc(NCCNCCO)ccc12`, the parasite growth, % of DMSO control in [2] amounted to 4.99%. In experiment [3], this compound gave a parasite growth remaining, % of DMSO control (lower = more inhibition) of 13.2%. For the same compound, the parasite growth, % of control (lower = inhibition) in experiment [4] stood at 15.5%. In experiment [5], this compound came in with a growth, % of control of 4.24%. Further, the cell viability, % of control (lower = more cytotoxic) in experiment [6] amounted to 5.97%. Besides, in experiment [7], the viability (% of control) turned out to be 5.92%. Moreover, the Potency result in experiment [8] and in [9] was “inactive” throughout. The Potency in [10] is 14.8 µM (active); in experiment [11] it was 7.43 µM (active); in [16] it was 13.2 µM (active).
In experiment [2], `NS(=O)(=O)c1ccc(Nc2nc(OCC3CCCCC3)c3[nH]cnc3n2)cc1` registered a parasite growth, % of DMSO control of 17.4%. Moreover, the parasite growth remaining, % of DMSO control (lower = more inhibition) in experiment [3] was 13.9%. Also, in experiment [4], the parasite growth, % of control (lower = inhibition) is 24.8%. The compound further returned a growth, % of control in experiment [5] of 11%. Also, the cell viability, % of control (lower = more cytotoxic) in experiment [6] amounted to 12%. The viability (% of control) in experiment [7] amounted to 9.86%. Moreover, the Potency entry in experiment [8] and in experiment [9] was “inactive” each time. For the same compound, the values for the Potency in [10], in experiment [11] and in experiment [16] were 5.9 µM (active), 14.8 µM (active) and 16.6 µM (active), respectively.
For `CN(C)CCOc1ccc(C(=C(CCCl)c2ccccc2)c2ccccc2)cc1`, in [4], the parasite growth, % of control (lower = inhibition) is 19.5%. This compound also showed a growth, % of control in experiment [5] of 27%. In addition, the cell viability, % of control (lower = more cytotoxic) in [6] is 103%. In addition, in experiment [7], the viability (% of control) was 111%. Further, the Potency result in experiment [8], in experiment [9] and in experiment [17] was “inactive” each time. The Potency was 1.66 µM (active) in experiment [10] and 3.72 µM (active) in experiment [11].
For `Cn1c(=O)c(-c2c(Cl)cccc2Cl)cc2cnc(Nc3cccc(C(=O)O)c3)nc21`, the parasite growth, % of DMSO control in [2] came to 12.8%. This compound returned a parasite growth remaining, % of DMSO control (lower = more inhibition) in [3] of 13.6%. The parasite growth, % of control (lower = inhibition) in experiment [4] was 19.9%. The same compound displayed a growth, % of control in [5] of 15.5%. For the same compound, in experiment [6], the cell viability, % of control (lower = more cytotoxic) was found to be 462%. Further, the viability (% of control) in experiment [7] worked out at 77.7%. Further, the Potency entry in experiment [8], in experiment [9], in experiment [11] and in experiment [16] was “inactive” throughout. In addition, in experiment [10], the Potency is 0.0662 µM (active).
